Measured values as given in article PMC7862700, “An all-to-all approach to the identification of sequence-specific readers for epigenetic DNA modifications on cytosine”.

Legend:
Experiment in all cases: DAPPL (digital affinity profiling via proximity ligation, sequencing); 10 mM Tris-HCl pH 7.5, 50 mM NaCl, 1 mM DTT, 4% glycerol, room temperature, 30 min; GST-TFs on glutathione beads, 16-mer random dsDNA library, 0.1% formaldehyde crosslink after washing; high values mean tight binding
Conditions in all cases: protein: recombinant; tags: N-terminal GST; dsDNA, one strand shown
ERF = molecular target: T1, ERF (Homo sapiens, UniProt P50548 1-548)
T1 sequence: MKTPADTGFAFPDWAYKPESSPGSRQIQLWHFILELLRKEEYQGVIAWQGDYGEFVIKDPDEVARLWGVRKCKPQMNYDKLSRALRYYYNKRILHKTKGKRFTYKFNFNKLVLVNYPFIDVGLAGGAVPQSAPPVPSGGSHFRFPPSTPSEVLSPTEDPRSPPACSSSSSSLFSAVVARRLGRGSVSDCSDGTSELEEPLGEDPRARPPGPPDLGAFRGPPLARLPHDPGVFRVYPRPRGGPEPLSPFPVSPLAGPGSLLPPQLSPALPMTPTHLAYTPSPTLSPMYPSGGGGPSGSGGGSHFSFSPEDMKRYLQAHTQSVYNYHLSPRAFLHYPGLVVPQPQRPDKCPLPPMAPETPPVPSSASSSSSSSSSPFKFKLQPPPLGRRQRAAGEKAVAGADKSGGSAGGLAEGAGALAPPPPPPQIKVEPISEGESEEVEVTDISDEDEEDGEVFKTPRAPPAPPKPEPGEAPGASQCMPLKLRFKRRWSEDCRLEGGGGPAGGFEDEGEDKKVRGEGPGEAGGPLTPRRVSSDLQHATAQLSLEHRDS
Summary of the method: (§1)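 Pools of DNA-barcoded human transcription factors, expressed in yeast as GST fusions on glutathione beads and combined with a tag-only sample, were incubated with 200 nmole of a 16-mer random double-stranded DNA library. Incubation took 30 min at room temperature in Tris/NaCl/DTT/glycerol buffer and was followed by washing, 0.1% formaldehyde crosslinking, proximity ligation (BsaI/T4 ligase, 1 h, 37 °C), PCR amplification and sequencing on an Illumina NextSeq500. Binding signal is the ratio of a hexamer's read frequency for a factor to its frequency for the tag-only sample.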

ETV3L = molecular target: T2, ETV3L (Homo sapiens, UniProt Q6ZN32 1-361)
T2 sequence: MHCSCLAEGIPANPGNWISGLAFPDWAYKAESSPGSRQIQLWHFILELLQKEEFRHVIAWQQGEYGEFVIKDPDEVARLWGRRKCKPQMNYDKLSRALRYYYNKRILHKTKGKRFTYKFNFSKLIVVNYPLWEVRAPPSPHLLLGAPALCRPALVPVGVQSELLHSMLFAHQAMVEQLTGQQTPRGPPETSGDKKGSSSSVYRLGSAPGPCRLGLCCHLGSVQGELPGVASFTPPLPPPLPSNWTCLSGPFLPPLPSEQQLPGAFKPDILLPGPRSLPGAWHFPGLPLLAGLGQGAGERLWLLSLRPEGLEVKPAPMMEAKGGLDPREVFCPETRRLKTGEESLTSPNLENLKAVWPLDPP
Summary of the method: as §1

ETS2 = molecular target: T3, ETS2 (Homo sapiens, UniProt P15036 1-469)
T3 sequence: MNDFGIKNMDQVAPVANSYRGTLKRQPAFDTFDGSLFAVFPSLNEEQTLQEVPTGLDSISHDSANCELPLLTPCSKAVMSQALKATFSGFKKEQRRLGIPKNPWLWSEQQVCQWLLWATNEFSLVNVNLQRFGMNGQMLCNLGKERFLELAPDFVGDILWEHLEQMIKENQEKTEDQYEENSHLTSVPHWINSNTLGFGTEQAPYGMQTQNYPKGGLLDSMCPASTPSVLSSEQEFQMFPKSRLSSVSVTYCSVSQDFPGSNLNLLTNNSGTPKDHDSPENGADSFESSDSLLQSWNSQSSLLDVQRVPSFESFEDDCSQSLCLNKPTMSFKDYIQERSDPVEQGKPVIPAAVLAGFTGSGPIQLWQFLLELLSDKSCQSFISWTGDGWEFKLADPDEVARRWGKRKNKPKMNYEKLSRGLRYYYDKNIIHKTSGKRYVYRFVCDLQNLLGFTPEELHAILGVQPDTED
Summary of the method: as §1

SPDEF = molecular target: T4, SPDEF (Homo sapiens, UniProt O95238 1-335)
T4 sequence: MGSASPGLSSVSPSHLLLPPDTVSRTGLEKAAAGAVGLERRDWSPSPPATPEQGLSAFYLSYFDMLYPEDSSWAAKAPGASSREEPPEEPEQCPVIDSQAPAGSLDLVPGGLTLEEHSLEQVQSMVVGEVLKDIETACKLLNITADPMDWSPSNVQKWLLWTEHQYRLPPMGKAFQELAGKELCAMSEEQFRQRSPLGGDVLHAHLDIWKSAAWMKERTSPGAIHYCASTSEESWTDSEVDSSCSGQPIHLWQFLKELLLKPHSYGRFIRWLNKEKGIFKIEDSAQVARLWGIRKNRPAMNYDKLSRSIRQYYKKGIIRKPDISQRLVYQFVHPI
Summary of the method: as §1

ETV7 = molecular target: T5, ETV7 (Homo sapiens, UniProt Q9Y603 1-341)
T5 sequence: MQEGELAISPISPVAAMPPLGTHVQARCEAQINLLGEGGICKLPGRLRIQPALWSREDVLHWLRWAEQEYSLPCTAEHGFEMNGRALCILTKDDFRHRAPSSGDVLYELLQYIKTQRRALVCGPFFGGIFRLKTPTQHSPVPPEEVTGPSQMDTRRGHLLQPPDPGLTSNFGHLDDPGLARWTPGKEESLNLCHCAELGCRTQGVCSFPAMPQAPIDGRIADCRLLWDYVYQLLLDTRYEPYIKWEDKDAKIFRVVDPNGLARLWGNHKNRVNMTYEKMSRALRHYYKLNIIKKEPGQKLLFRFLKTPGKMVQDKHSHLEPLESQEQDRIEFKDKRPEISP
Summary of the method: as §1

ELF5 = molecular target: T6, ELF5 (Homo sapiens, UniProt Q9UKW6-2 1-255)
T6 sequence: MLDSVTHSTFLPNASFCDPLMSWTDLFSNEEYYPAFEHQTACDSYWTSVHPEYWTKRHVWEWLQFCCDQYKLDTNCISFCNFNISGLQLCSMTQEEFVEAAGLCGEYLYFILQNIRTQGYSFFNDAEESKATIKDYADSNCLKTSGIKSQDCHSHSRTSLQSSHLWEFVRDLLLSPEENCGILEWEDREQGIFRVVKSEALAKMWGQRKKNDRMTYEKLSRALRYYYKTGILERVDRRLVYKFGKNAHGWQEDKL
Summary of the method: as §1

ETV3 = molecular target: T7, ETV3 (Homo sapiens, UniProt P41162-2 1-143)
T7 sequence: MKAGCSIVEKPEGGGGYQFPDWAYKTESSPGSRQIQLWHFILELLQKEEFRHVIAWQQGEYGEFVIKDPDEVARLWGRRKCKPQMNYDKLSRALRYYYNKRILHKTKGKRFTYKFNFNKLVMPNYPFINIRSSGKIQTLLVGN
Summary of the method: as §1

ETV6 = ETV6 (Homo sapiens, UniProt P41212 1-452)
Summary of the method: as §1

Chain of ETV6 (P41212 whole entry): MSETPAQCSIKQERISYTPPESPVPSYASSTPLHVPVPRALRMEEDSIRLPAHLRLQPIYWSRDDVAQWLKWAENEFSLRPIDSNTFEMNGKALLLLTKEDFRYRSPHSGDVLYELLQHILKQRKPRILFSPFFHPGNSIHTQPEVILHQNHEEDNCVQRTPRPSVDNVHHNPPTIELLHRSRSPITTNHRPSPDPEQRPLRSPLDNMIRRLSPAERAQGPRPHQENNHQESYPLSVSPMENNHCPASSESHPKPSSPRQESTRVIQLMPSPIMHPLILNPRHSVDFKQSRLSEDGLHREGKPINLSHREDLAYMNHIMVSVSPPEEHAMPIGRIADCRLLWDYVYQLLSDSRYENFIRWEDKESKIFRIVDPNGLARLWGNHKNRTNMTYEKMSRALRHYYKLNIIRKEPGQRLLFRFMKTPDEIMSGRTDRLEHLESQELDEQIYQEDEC

| Sequence | binding signal (ERF) | binding signal (ETV3L) | binding signal (ETS2) | binding signal (SPDEF) | binding signal (ETV7) | binding signal (ELF5) | binding signal (ETV3) | binding signal (ETV6) |
| --- | --- | --- | --- | --- | --- | --- | --- | --- |
| TTTCGA | 1.61 fold enrichment (6-mer frequency, TF over GST control) | 1.54 fold enrichment (6-mer frequency, TF over GST control) | 1.42 fold enrichment (6-mer frequency, TF over GST control) | 1.34 fold enrichment (6-mer frequency, TF over GST control) | 1.29 fold enrichment (6-mer frequency, TF over GST control) | 1.42 fold enrichment (6-mer frequency, TF over GST control) | 1.41 fold enrichment (6-mer frequency, TF over GST control) | 1.33 fold enrichment (6-mer frequency, TF over GST control) |
| CTGCTA | 1.49 fold enrichment (6-mer frequency, TF over GST control) | 1.38 fold enrichment (6-mer frequency, TF over GST control) | 1.49 fold enrichment (6-mer frequency, TF over GST control) | 1.4 fold enrichment (6-mer frequency, TF over GST control) | 1.5 fold enrichment (6-mer frequency, TF over GST control) | 1.43 fold enrichment (6-mer frequency, TF over GST control) | 1.39 fold enrichment (6-mer frequency, TF over GST control) | 1.39 fold enrichment (6-mer frequency, TF over GST control) |
| CACGTA | 1.19 fold enrichment (6-mer frequency, TF over GST control) | 1.17 fold enrichment (6-mer frequency, TF over GST control) | 1.14 fold enrichment (6-mer frequency, TF over GST control) | 1.15 fold enrichment (6-mer frequency, TF over GST control) | 1.18 fold enrichment (6-mer frequency, TF over GST control) | 1.15 fold enrichment (6-mer frequency, TF over GST control) | 1.16 fold enrichment (6-mer frequency, TF over GST control) | 1.11 fold enrichment (6-mer frequency, TF over GST control) |
| TTTGAT | 1.21 fold enrichment (6-mer frequency, TF over GST control) | 1.28 fold enrichment (6-mer frequency, TF over GST control) | 1.26 fold enrichment (6-mer frequency, TF over GST control) | 1.12 fold enrichment (6-mer frequency, TF over GST control) | 1.28 fold enrichment (6-mer frequency, TF over GST control) | 1.26 fold enrichment (6-mer frequency, TF over GST control) | 1.32 fold enrichment (6-mer frequency, TF over GST control) | 1.26 fold enrichment (6-mer frequency, TF over GST control) |
| AGCTTC | 1.75 fold enrichment (6-mer frequency, TF over GST control) | 1.64 fold enrichment (6-mer frequency, TF over GST control) | 1.77 fold enrichment (6-mer frequency, TF over GST control) | 1.67 fold enrichment (6-mer frequency, TF over GST control) | 1.65 fold enrichment (6-mer frequency, TF over GST control) | 2.21 fold enrichment (6-mer frequency, TF over GST control) | 1.77 fold enrichment (6-mer frequency, TF over GST control) | 1.84 fold enrichment (6-mer frequency, TF over GST control) |
| GGCCTT | 1.12 fold enrichment (6-mer frequency, TF over GST control) | 1.05 fold enrichment (6-mer frequency, TF over GST control) | 1.09 fold enrichment (6-mer frequency, TF over GST control) | 1.06 fold enrichment (6-mer frequency, TF over GST control) | 1.34 fold enrichment (6-mer frequency, TF over GST control) | 1.06 fold enrichment (6-mer frequency, TF over GST control) | 1.11 fold enrichment (6-mer frequency, TF over GST control) | 1.04 fold enrichment (6-mer frequency, TF over GST control) |
| ATGTAA | 1.18 fold enrichment (6-mer frequency, TF over GST control) | 1.26 fold enrichment (6-mer frequency, TF over GST control) | 1.37 fold enrichment (6-mer frequency, TF over GST control) | 1.32 fold enrichment (6-mer frequency, TF over GST control) | 1.26 fold enrichment (6-mer frequency, TF over GST control) | 1.3 fold enrichment (6-mer frequency, TF over GST control) | 1.32 fold enrichment (6-mer frequency, TF over GST control) | 1.3 fold enrichment (6-mer frequency, TF over GST control) |
